Screens: PubChem, National Center for Advancing Translational Sciences (NCATS)
HCMV antiviral – blocks human cytomegalovirus replication. AID 1259415. 4.5% of 410,000 active. HFF cells, HCMV-luciferase reporter, 72 h; hits give low values. activity change, negative = inhibition, % at 57.5 µM; in the data active means activity change below about -60%; inconclusive means no clear call, values can overlap the other calls; inactive means above about -39%
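Cell-based, HFFs, 1000 cells/well, 16 h 37C; cpds in DMSO + HCMV-luc, MOI 1 PFU/cell; 72 h 37C; OneGlo luminescence after 5 min RT; norm. to buffer vs Salinomycin 10uM.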
HCV inhibitor – blocks hepatitis C virus; Huh7.5.1 HCVcc-Cre infection, luciferase reporter, 44 h; Potency, µM (doses to about 41.8 µM), inactives show at the top dose activity change, negative = inhibition, actives largely listed as inhibitors; 3.4% of 340,000 active; further: potency means the concentration at half of the fitted maximal effect
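Seed cells (1,000/well) for 4 h; treat with compound and infect with HCVcc-Cre, moi about 0.5. Incubate 44 h, then detect luciferase activity.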
FMDV inh – foot and mouth disease virus antiviral activity; Potency, µM (top dose mostly 57.9 µM), for the others: top-dose activity change, negative = inhibition, hits mostly inhibitors; 1.2% of 410,000 active; AID 1159524; FMDV antiviral cell-based qHTS; calls by dose curve; tested in HEK293T cells; further: read-out not given here; potency means the concentration at half of the fitted maximal effect; nearly all actives have a fitted effect of over 45% in size
AmpC inh detg – AmpC beta-lactamase inhibition with detergent present; P00811; AmpC hydrolysis of nitrocefin, absorbance 480 nm, 0.01% Triton; Potency, µM (doses to about 114 µM), without a hit: at the top dose activity change, negative = inhibition, hits mostly inhibitors; 0.041% of 370,000 active; AID 485294;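 further: potency means the concentration at half of the fitted maximal effect; 0% = no-compound wells and -100% = no-enzyme wells; nearly all actives have a fitted effect of over 25% in size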
Target sequence (P00811 whole entry, looked up): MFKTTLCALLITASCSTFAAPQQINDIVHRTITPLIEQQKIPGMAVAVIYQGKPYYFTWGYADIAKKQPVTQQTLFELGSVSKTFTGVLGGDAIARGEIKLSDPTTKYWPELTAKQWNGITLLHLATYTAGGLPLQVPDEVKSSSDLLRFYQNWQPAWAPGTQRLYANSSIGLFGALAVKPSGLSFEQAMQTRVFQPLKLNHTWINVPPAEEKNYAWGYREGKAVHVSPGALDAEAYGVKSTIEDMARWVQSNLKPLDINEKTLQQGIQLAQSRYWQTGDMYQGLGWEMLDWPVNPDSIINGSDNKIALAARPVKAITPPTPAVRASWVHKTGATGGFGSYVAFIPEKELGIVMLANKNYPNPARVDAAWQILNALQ
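20 mM phosphate pH 7.0 + 0.01% (detergent screen) or 0.0001% Triton X-100; 5.3 nM AmpC reagent; cpd preinc 15 min RT; nitrocefin (800 uM stock) to start; A480 q20 s × 4 min; Activity was normalised to no-enzyme and no-compound control wells.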
AmpC no deterg – blocks E. coli AmpC beta-lactamase in detergent-free assay; Potency, µM (titrated, usually from 57.1 µM), for inactives: at the highest dose activity change, negative = inhibition, actives largely listed as inhibitors; P00811; AmpC nitrocefin hydrolysis, absorbance 480 nm, 0.0001% Triton; 0.52% of 330,000 active;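 further: potency means the concentration at half of the fitted maximal effect; plate controls were no compound for no effect and no enzyme for full effect; nearly all actives have a fitted effect of over 20% in size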
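20 mM phosphate pH 7.0 + 0.01% (detergent screen) or 0.0001% Triton X-100; 5.3 nM AmpC reagent; cpd preinc 15 min RT; nitrocefin (800 uM stock) to start; A480 q20 s × 4 min; Activity was normalised to no-enzyme and no-compound control wells.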
* marks the source's active call; other numbers are inactive results; ? = inconclusive; / = no result given. In the library only some 7.3% were active in any assay of this set; here they are far more common. Unless noted, the call rests on the fitted dose curve; in most records, active means well fitted curve in the direction sought with a large enough effect; inconclusive means small, poorly fitted or top-dose-only effect, or another doubt; inactive means no such curve, though single readings can be large; an effect the other way counts as inactive or inconclusive. Unless noted, on the % scale 0 is the no-effect control and ±100 the full control effect.

SMILES	HCMV antiviral	HCV inhibitor	FMDV inh	AmpC inh detg	AmpC no deterg
O=C(NCCOCCO)C(=O)Nc1c2c(nn1-c1ccc(F)cc1)CSC2	-9.5	/	-12.6%	-0.3%	/
COCCCn1c(SCCc2ccccc2)nc2cc(OC)c(OC)cc2c1=N	-18.1	12.6µM*	?	-12.3%	213.2%
COc1cc2c(cc1OC)CN(C(=O)[C@@H]1C[C@H](NCc3cn(C)c4ccccc34)CN1C1Cc3ccccc3C1)CC2	/	/	-5.0%	/	/
C[C@@H]1C=CCCO[C@]12C(=O)N(CC1CC1)c1cccc(Br)c12	-10.9	/	/	/	/
CCC(=O)Nc1nnc(S(=O)(=O)N(CC)c2ccc(OC)cc2)s1	-33.5	5.1%	33.1%	-3.7%	-3.1%
COc1ccc2[nH]c3c(c2c1)CCN1C(=O)C(CC(=O)NCc2ccc(OC)c(OC)c2)C[C@H](C(=O)N2CCCCC2)[C@@]31CCc1ccccc1 (stereo partly specified)	?	10µM*	-27.4%	/	209.8%
O=C(c1ccc(CSc2nc3ccncc3[nH]2)cc1)N1CCN(c2cccc(Cl)c2)CC1	-89.6*	7.94µM*	?	?	41.6%
Cc1c(CCO)c(=O)n2c([nH]c3ccccc32)c1C#N	-5.4	6.5%	-22.2%	-11.2%	-11.4%
CN=C1SC(CC(=O)Nc2sc(C)c(C)c2C(=O)OC)C(=O)N1C (stereo unspecified)	-11.7	?	/	-10.1%	-14.5%
COc1ccc(Nc2cc(C(=O)NCCCN(C)C3CCCCC3)c3ccccc3n2)c(OC)c1	-31.8	/	-0.1%	-5.6%	/
COc1cccc(-c2nnc(NC(=O)c3ccc(S(=O)(=O)N4CC(C)OC(C)C4)cc3)o2)c1 (stereo unspecified)	-94.4*	?	-11.4%	-3.9%	-13.3%
CC(=O)Nc1ccc(NC(=O)CSc2nc3c([nH]c4ccccc43)c(=O)n2-c2ccccc2F)cc1	-25.1	?	-27.5%	-1.3%	22.4%
COc1ccc(OC(C)C(=O)Nc2ccc([N+](=O)[O-])cc2)cc1 (stereo unspecified)	-7.3	0.7%	?	-12.0%	-20.6%
Cc1cccc(NC(=S)/N=C(\N)Nc2nc(C)c3cc(C)ccc3n2)c1	13.3	?	5.8%	-3.9%	-28.2%
O=C(Nc1ccc(S(=O)(=O)N2CCCC2)cc1)c1ccc2c(=O)n3c(nc2c1)CCCCC3	-90.2*	11.2µM*	?	-11.5%	-56.3%
CCOc1ccccc1C(=O)NCC(=O)OCC(=O)NCCc1ccc(S(N)(=O)=O)cc1	13.1	8.5%	-18.5%	?	-2.1%
Cc1[nH]n(C2=NCCS2)c(=O)c1N=Nc1ccccc1	-61.4*	-5.6%	32.5%	3.9%	-22.0%
Cc1cccc(Cc2c(C)nc3c(C(=O)N4CCN(Cc5ccc6c(c5)OCO6)CC4)cnn3c2C)c1	?	?	?	3.0%	192.2%
NC(=O)c1ccc(NC(=O)C2CCCO2)cc1 (stereo unspecified)	13.1	3.6%	-2.8%	1.8%	70.5%
Cc1cccc(CSc2ncnc3ccccc23)c1	-14.7	?	14.7%	-7.5%	0.1%
O=C(N/N=C/c1ccc[nH]1)c1cccc([N+](=O)[O-])c1	-4.7	3.55µM*	11.1%	-0.1%	-18.9%
CN(C)CCCNc1c2ccccc2nc2ccccc12	-101.9*	7.94µM*	-29.5%	-5.4%	0.9%
Cc1cccc(NS(=O)(=O)c2ccc(C)c(C(=O)N(C)C)c2)c1	0.0	-9.5%	35.1%	2.0%	1.9%
O=C(CSC1=NS(=O)(=O)c2cc(Cl)ccc2N1)Nc1ccccc1C(F)(F)F	-10.3	?	6.6%	-8.5%	-27.1%
COc1ccccc1/C=C/C(=O)c1ccccc1	6.3	-18.7%	0.6%	-4.6%	-27.3%
SMILES	HCMV antiviral	HCV inhibitor	FMDV inh	AmpC inh detg	AmpC no deterg
N#C/C(=C\C=C\c1ccccc1[N+](=O)[O-])C(=O)NCc1ccccc1	-98.4*	31.6µM*	-39.0%	4.9%	-42.8%
CC(C)(C)c1ccc(C(=O)NCC(=O)OCCN2C(=O)c3ccccc3C2=O)cc1	2.5	0.7%	26.2%	?	10.1%
CNC(=S)NNc1nc(-c2ccccc2)c2cc(Cl)ccc2n1	-72.3*	-7.0%	-10.1%	/	/
COC(=O)c1ccc(Sc2nnnn2-c2ccccc2)c([N+](=O)[O-])c1	-39.6	2.0%	20µM*	-13.8%	-10.2%
CC[C@]12c3[nH]c4cc(CCC(=O)N(C)C)ccc4c3CCN1C(=O)[C@@H](CC(=O)NC/C=C(\C)CCC=C(C)C)C[C@@H]2C(=O)N1CCN(C(=O)c2ccco2)CC1	/	?	?	/	245.4%
CC1=C(C(=O)N(C(C)C)C(C)C)CC(CC(=O)NCCc2ccccn2)C(=O)N1CCCN1CCCC1=O (stereo unspecified)	18.6	/	-8.3%	/	/
O=[N+]([O-])c1ccc(-n2nnnc2-c2ccccc2)cc1	-20.4	3.1%	-3.7%	-3.2%	-18.8%
Cc1[nH]c2ccccc2c1/C=N/Nc1nc(Nc2ccccc2)nc(N2CCOCC2)n1	-99.4*	?	-11.3%	-11.6%	1.2%
CCOc1ccc(CCNC(=O)c2nn(C)c3c2CSc2ccc(C)cc2-3)cc1OCC	-31.8	/	0.0%	3.9%	/
Cc1ccc2nc(-c3ccc(O)c(O)c3)cn2c1	14.7	-11.6%	12.6µM*	-2.3%	-27.9%
C=CCc1cccc(/C=N/NC(=O)c2ccc3nc[nH]c3c2)c1O	-100.6*	?	15.0%	-4.2%	1.3%
COc1cc(/C=C/C(=O)/C=C(O)/C=C/c2ccc(O)c(OC)c2)ccc1O	-67.4*	?	?	9.4%	-9.5%
Cc1c(OCC(=O)NCC(O)c2ccccc2)ccc2c(-c3ccccc3)cc(=O)oc12 (stereo unspecified)	?	31.6µM*	-10.1%	?	7.0%
CC(=O)c1cccc(NC(=O)C2Cc3c(-c4ccccc4Oc4ccccc4)ccnc3O2)c1 (stereo unspecified)	-66.2*	/	?	/	/
O=C(O)c1ccc(-c2nnc(-c3cccc(Br)c3)o2)cc1	55.3	26.4%	38.0%	4.0%	-8.4%
CCN1CCN(C(c2cccnc2)c2c(NC(=O)c3ccco3)sc(C)c2C)CC1 (stereo unspecified)	5.4	?	-5.9%	?	18.0%
C[C@H](NC(=O)OC(C)(C)C)c1nnc(SCc2c(F)cccc2Cl)o1	-77.6*	/	-30.1%	5.7%	/
Cn1c(=O)oc2cc(S(=O)(=O)N3CCCC(C(=O)N4CCN(c5ccc(F)cc5)CC4)C3)ccc21 (stereo unspecified)	4.5	/	?	2.0%	/
COc1ccc(NC(=O)[C@H](Cc2c[nH]c3ccccc23)NC(=O)[C@@H]2Cc3ccccc3CN2)cc1	/	?	-4.2%	-9.3%	-20.6%
Fc1ccc(CSc2ncnc3ccccc23)cc1	-67.5*	2.8%	3.1%	-4.8%	17.3%
COC(=O)CSc1nnc(CSc2nc(C)cc(C)n2)n1Cc1ccco1	8.1	10.6%	-21.1%	-0.9%	22.2%
